Test results from the supplement of paper PMC6992640.
± gives the standard deviation of the averaged measurements.

Legend:
Assay in all cases: cell viability (% of vehicle); higher = less cytotoxic
Details in all cases: 10 µM; 72 h
HCI01 = tested on: HCI01 (cells of a triple-negative basal-like breast cancer xenograft)
HCI03 = tested on: HCI03 (cells of an ER-positive luminal breast cancer xenograft)
HCI09 = tested on: HCI09 (cells of a triple-negative luminal androgen receptor type breast cancer xenograft)
HCI11 = tested on: HCI11 (cells of an ER-positive luminal breast cancer xenograft)
HCI13 = tested on: HCI13 (cells of an ER-positive luminal breast cancer xenograft)
HCI16 = tested on: HCI16 (cells of a triple-negative basal-like breast cancer xenograft)
UCD52 = tested on: UCD52 (cells of a triple-negative basal-like breast cancer xenograft)
WHIM2 = tested on: WHIM2 (cells of a triple-negative basal-like breast cancer xenograft)
WHIM30 = tested on: WHIM30 (cells of a triple-negative basal-like breast cancer xenograft)
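Note: PDX cells carrying CMV promoter-driven luciferase, viability read as total photon flux per second by IVIS imaging following D-luciferin, vehicle control 0.1% DMSO.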

SMILES | cell viability (HCI01) | cell viability (HCI03) | cell viability (HCI09) | cell viability (HCI11) | cell viability (HCI13) | cell viability (HCI16) | cell viability (UCD52) | cell viability (WHIM2) | cell viability (WHIM30)
O=C(OC1C[N+]2(CCCOc3ccccc3)CCC1CC2)C(O)(c1cccs1)c1cccs1.[Br-] (centres undefined) [Aclidinium Bromide] | 113 ± 14 | 131 | 104 ± 6.3 | 94.2 | 185 ± 6.3 | 93.9 | 79.7 ± 14 | 84.7 ± 7.7 | 106 ± 11
O=P1(NCCCl)OCCCN1CCCl (centres undefined) [Ifosfamide] | 106 ± 14 | 107 | 96.28 ± 0.62 | 84.8 | 153 ± 11 | 74.4 | 104.1 ± 0.65 | 95.7 ± 26 | 109 ± 2.2
C=C1CC2C(CCC3(C)C(=O)CCC23)C2(C)C=CC(=O)C=C12 (centres undefined) [Exemestane] | 166 ± 17 | 103 | 101 ± 14 | 124 | 150 ± 6.5 | 124 | 159 ± 17 | 128 ± 28 | 151 ± 15
CC(C)c1c(CN(C)C(C)Cc2ccccc2)n(C)n(-c2ccccc2)c1=O (centres undefined) [Famprofazone] | 121 ± 24 | 129 | 79.2 ± 5.1 | 111 | 85.3 ± 14 | 121 | 87.7 ± 11 | 97.6 ± 16 | 124 ± 8.3
Nc1nc(N)nc(NC2CC2)n1 [Cyromazine] | 111 ± 13 | 182 | 107 ± 1.9 | 97.8 | 109 ± 22 | 134 | 100 ± 2.3 | 105 ± 28 | 154 ± 13
Cc1cccc(C)c1NC(=O)CN1CCCC1=O [Nefiracetam] | 124 ± 21 | 128 | 99.9 ± 6.5 | 91.9 | 149 ± 33 | 113 | 74.9 ± 0.92 | 85.6 ± 9.6 | 165 ± 5.6
COc1ccc(C(CN(C)C)C2(O)CCCCC2)cc1.Cl (centres undefined) [Venlafaxine] | 103 ± 4.2 | 139 | 99.26 ± 0.21 | 103 | 124 ± 11 | 106 | 119 ± 17 | 118 ± 10 | 169 ± 35
CCNCC.O=S(=O)(O)c1cc(O)ccc1O [Ethamsylate] | 162 ± 90 | 124 | 99.4 ± 7 | 98 | 97.8 ± 10 | 126 | 109 ± 13 | 92.2 ± 12 | 103 ± 4.7
COc1cc2c(c(OC)c1OC)-c1ccc(OC)c(=O)cc1C(NC(C)=O)CC2 (centres undefined) [Colchicine] | 141 ± 19 | 109 | 120 ± 4.5 | 102 | 44.3 ± 2.3 | 108 | 146 ± 28 | 96 ± 9 | 145 ± 7.8
CCC(C(N)=O)N1CCCC1=O (centres undefined) [Levetiracetam] | 141 ± 6.8 | 166 | 116 ± 17 | 98 | 107 ± 14 | 120 | 126 ± 17 | 91.7 ± 10 | 143 ± 4.9
O=P1(N(CCCl)CCCl)NCCCO1 (centres undefined) [Cyclophosphamide] | 107 ± 4.7 | 98 | 104.9 ± 0.44 | 88.5 | 112 ± 5.9 | 80.3 | 99.09 ± 0.21 | 79.86 ± 0.25 | 115 ± 14
CNC1CC(N)C(O)C(OC2OC(CO)C(O)C3OC4(OC(C(N)CO)C(O)C(O)C4O)OC23)C1O (centres undefined) [Hygromycin B] | 66.3 ± 21 | 70.2 | 122 ± 75 | 110 | 114.5 ± 1.1 | 94.3 | 87.4 ± 22 | 97.2 ± 1.2 | 88.3 ± 23
CN(C)C(=O)Oc1ccc[n+](C)c1.[Br-] [Pyridostigmine Bromide] | 104 ± 11 | 120 | 103 ± 3.5 | 92.1 | 136 ± 13 | 105 | 72 ± 2.6 | 96.8 ± 6.6 | 101 ± 3.2
CN1C2CCC1CC(OC(=O)C(CO)c1ccccc1)C2.CN1C2CCC1CC(OC(=O)C(CO)c1ccccc1)C2.O.O=S(=O)(O)O (centres undefined) [Atropine] | 104 ± 7.5 | 134 | 108 ± 16 | 114 | 95.4 ± 4.6 | 101 | 83.3 ± 5.5 | 91.6 ± 19 | 98.4 ± 7.8
CC(NC(C)(C)C)C(=O)c1cccc(Cl)c1.Cl (centres undefined) [Bupropion hydrochloride] | 101 ± 2.5 | 109 | 99.6 ± 20 | 85.6 | 103 ± 1.1 | 113 | 90.5 ± 14 | 104 ± 5.2 | 121 ± 10
Cl.Cn1c(CCCC(=O)O)nc2cc(N(CCCl)CCCl)ccc21 [Bendamustine HCl] | 98.2 ± 7.3 | 93.5 | 95.2 ± 2.5 | 83.5 | 94.9 ± 12 | 77.4 | 97.9 ± 1.9 | 71.4 ± 9.1 | 92.1 ± 14
CC(O)(CS(=O)(=O)c1ccc(F)cc1)C(=O)Nc1ccc(C#N)c(C(F)(F)F)c1 (centres undefined) [Bicalutamide] | 108 ± 8.9 | 113 | 90.6 ± 13 | 90.2 | 127 ± 3.6 | 108 | 89.7 ± 11 | 90.2 ± 6.4 | 108 ± 3.1
C=CCN1CCC23c4c5ccc(O)c4OC2C(=O)CCC3(O)C1C5.Cl (centres undefined) [Naloxone HCl] | 124 ± 20 | 125 | 101 ± 18 | 93.5 | 130 ± 23 | 112 | 74.1 ± 13 | 86 ± 15 | 91.4 ± 2.9
O=c1[nH]c2ccccc2n1C1CCN(CCCC(c2ccc(F)cc2)c2ccc(F)cc2)CC1 [Pimozide] | 103 ± 21 | 104 | 48.1 ± 31 | 70.4 | 69.39 ± 0.41 | 103 | 86.7 ± 16 | 103 ± 24 | 93.69 ± 0.39

SMILES | cell viability (HCI01) | cell viability (HCI03) | cell viability (HCI09) | cell viability (HCI11) | cell viability (HCI13) | cell viability (HCI16) | cell viability (UCD52) | cell viability (WHIM2) | cell viability (WHIM30)
C[N+](C)(C)CC(=O)O.[Cl-] [Betaine hydrochloride] | 111 ± 4.8 | 123 | 95.3 ± 4.7 | 103 | 113 ± 11 | 122 | 82 ± 6.6 | 95.5 ± 6.1 | 107 ± 2.4
CCC1(c2ccc(N)cc2)CCC(=O)NC1=O (centres undefined) [Aminoglutethimide] | 108 ± 13 | 113 | 103 ± 12 | 103 | 112 ± 12 | 103 | 93.01 ± 0.41 | 88.9 ± 8 | 108 ± 2.7
Cl.O=C1CCC2(O)C3Cc4ccc(O)c5c4C2(CCN3CC2CC2)C1O5 (centres undefined) [Naltrexone HCl] | 120 ± 20 | 143 | 108.5 ± 0.5 | 108 | 167 ± 2.8 | 151 | 80.3 ± 20 | 88.9 ± 6 | 92.9 ± 7.2
NCCC(O)(P(=O)([O-])O)P(=O)([O-])O.[Na+].[Na+] [Pamidronate Disodium] | 85.1 ± 9.1 | 82.9 | 86.9 ± 2.1 | 80.8 | 95.2 ± 14 | 59.9 | 76.4 ± 15 | 75 ± 21 | 92.4 ± 13
Cn1c(COP(=O)(NCCBr)NCCBr)cnc1[N+](=O)[O-] | 99.5 ± 14 | 100 | 123 ± 33 | 120 | 153.9 ± 0.46 | 44.9 | 81.4 ± 2.1 | 44.6 ± 2.6 | 107 ± 2.5
O=c1cccc2n1C[C@@H]1CNC[C@H]2C1 [Cytisine] | 93.3 ± 12 | 112 | 97.8 ± 15 | 95 | 106 ± 14 | 128 | 90.9 ± 4.7 | 87.9 ± 19 | 81.4 ± 3.6
Cl.NCCc1c[nH]c2ccc(O)cc12 [Serotonin HCl] | 103 ± 13 | 132 | 99.9 ± 4 | 94.8 | 57.8 ± 1.6 | 109 | 100 ± 9.6 | 137 ± 45 | 163 ± 26
C[N+]1(C)CCCC(OC(=O)C(O)(c2ccccc2)c2ccccc2)C1.[Br-] (centres undefined) [Mepenzolate Bromide] | 109 ± 6.9 | 133 | 103 ± 5.9 | 108 | 133 ± 27 | 108 | 87.5 ± 8.5 | 98.1 ± 7.5 | 128 ± 2.7
CC12CCC3C(CC=C4CC(O)CCC43C)C1CCC2=O (centres undefined) [Dehydroepiandrosterone (DHEA)] | 124 ± 8.8 | 107 | 87 ± 21 | 112 | 111 ± 12 | 102 | 98.2 ± 9.5 | 93.3 ± 20 | 111 ± 4
CCC[C@H](C)[C@@]1(CC)C(=O)N=C([O-])NC1=O.[Na+] [Pentobarbital sodium salt] | 86.4 ± 3 | 105 | 81.9 ± 8.1 | 85.2 | 96.3 ± 17 | 87 | 86.6 ± 2.1 | 96.2 ± 21 | 99.4 ± 11
Cc1cccc(C)c1NC1=NCCCS1.Cl [Xylazine HCl] | 159 ± 36 | 120 | 110 ± 12 | 115 | 105 ± 6.4 | 124 | 92.3 ± 11 | 120 ± 7 | 127 ± 8
N/C(N)=N\N.Cl [Aminoguanidine hydrochloride] | 100 ± 16 | 105 | 95.2 ± 6.9 | 64 | 90 ± 2.4 | 118 | 99.6 ± 9.3 | 95.1 ± 21 | 53.4 ± 6.4
CCN(C)C(=O)Oc1cccc(C(C)N(C)C)c1 (centres undefined) [Rivastigmine] | 107 ± 11 | 112 | 109 ± 4.2 | 106 | 98.3 ± 1.7 | 96.3 | 101 ± 7.6 | 103 ± 16 | 118 ± 9.7
CC1C=CC=CCCC=CC=CC=CC=CC(OC2OC(C)C(O)C(N)C2O)CC2OC(O)(CC(O)C(O)CCC(O)CC(O)CC(O)CC(=O)OC(C)C(C)C1O)CC(O)C2C(=O)O (centres undefined) [Nystatin (Fungicidin)] | 121 ± 47 | 139 | 128 ± 2.6 | 98.5 | 167 ± 21 | 150 | 118 ± 0.94 | 96.5 ± 1.8 | 147 ± 6.6
O=c1[nH]c2ccccc2n1CCCN1CCC(n2c(=O)[nH]c3cc(Cl)ccc32)CC1 [Domperidone] | 195 ± 80 | 103 | 113 ± 65 | 84.9 |  |  | 128 ± 5.5 | 83.8 ± 4.6 | 176 ± 9.8
c1ccc2c(c1)sc1ccccc12 [Dibenzothiophene] | 137 ± 39 | 105 | 87.3 ± 1.6 | 103 | 85 ± 12 | 123 | 115 ± 14 | 117 ± 11 | 98.7 ± 1
NC(Cc1ccc(N(CCCl)CCCl)cc1)C(=O)O (centres undefined) [Melphalan] | 76 ± 14 | 116 | 91.1 ± 6.3 | 107 | 77.7 ± 3.6 | 63.1 | 75.3 ± 11 | 58.5 ± 8.7 | 124 ± 3.2
CCC(COC(=O)c1cc(OC)c(OC)c(OC)c1)(c1ccccc1)N(C)C (centres undefined) [Trimebutine] | 116 ± 6.9 | 109 | 103 ± 7.8 | 92.9 |  | 135 | 84.9 ± 15 | 96.2 ± 2.8 | 111.2 ± 0.53
C[C@@H]1CC[C@H]2[C@@H](C)C(=O)O[C@@H]3OC4(C)CC[C@@H]1[C@]32OO4 [Artemisinine] | 125 ± 38 | 139 | 91.1 ± 1.5 | 102 | 95.7 ± 11 | 153 | 97.45 ± 0.15 | 93.9 ± 15 | 96.3 ± 17
